# Experimental data as given in the supplement of paper PMC8728848.
# The entries come from a sample that favours the strongest signals as a whole.
# B1: PpFlo3 (Pichia pastoris) (protein)
# chain: MGSSHHHHHHSSGLVPRGSHMQESGNGTTSDTAYACDIGATPFDGFNATIYQYQASDDNSIQDPVFMSTGYLQRNQLHSTTGVTNPGFNIFTAGVATTTLYGIPNVNYQNMLLELKGYFRADASGNYGLSLRNIDDSAILFFGRETAFECCNENLIPLDEAPTDYSLFTIKEGEASTNPDSYTYTQYLEAGRYYPVRTFFANIRTRAVFNFTMTLPDGSELTDFQNYIFQFGALNQ
# B2: Thrombomodulin Extracellular (Mus musculus), P15306 (protein)
# chain: MLGIFFLGVLAPASLGLSALAKLQPTGSQCVEHECFALFQGPATFLDASQACQRLQGHLMTVRSSVAADVISLLLSQSSMDLGPWIGLQLPQGCDDPVHLGPLRGFQWVTGDNHTSYSRWARPNDQTAPLCGPLCVTVSTATEAAPGEPAWEEKPCETETQGFLCEFYFTASCRPLTVNTRDPEAAHISSTYNTPFGVSGADFQTLPVGSSAAVEPLGLELVCRAPPGTSEGHWAWEATGAWNCSVENGGCEYLCNRSTNEPRCLCPRDMDLQADGRSCARPVVQSCNELCEHFCVSNAEVPGSYSCMCETGYQLAADGHRCEDVDDCKQGPNPCPQLCVNTKGGFECFCYDGYELVDGECVELLDPCFGSNCEFQCQPVSPTDYRCICAPGFAPKPDEPHKCEMFCNETSCPADCDPNSPTVCECPEGFILDEGSVCTDIDECSQGECFTSECRNFPGSYECICGPDTALAGQISKDCDPIPVREDTKEEEGSGEPPVSPTPGSPTGPPSARPVHSGVLIGISIASLSLVVALLALLCHLRKKQGAARAELEYKCASSAKEVVLQHVRTDRTLQKF
# Experiments:
# Test in all cases: glycan array binding signal (z-score within array); higher = stronger binding
# Conditions in all cases: glycan notation: IUPAC condensed, linker removed
# [1] = biological target: Man(a1-2)Man(a1-6)[Man(a1-3)]Man(a1-6)[Man(a1-2)Man(a1-2)Man(a1-3)]Man(b1-4)GlcNAc(b1-4)GlcNAc
# Outline: (§1)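 Glycan array data were curated from 3228 arrays in the Consortium for Functional Glycomics database and kept only where the protein sequence was available. Glycan names were converted to IUPAC-condensed notation, and columns mapping to the same glycan were averaged. The binding signal is a within-array Z-score, averaged across arrays of the same protein sequence at different concentrations or buffers and across linkers. Negative Z-scores can be read as non-binding.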
# Neu5Ac(a2-3)Gal = biological target: Neu5Ac(a2-3)Gal
# Outline: as §1
# [2] = biological target: Neu5Ac(a2-3)Gal(b1-4)[Fuc(a1-3)]GlcNAc(b1-3)Gal(b1-4)[Fuc(a1-3)]GlcNAc(b1-3)Gal(b1-4)[Fuc(a1-3)]GlcNAc
# Outline: as §1
# [3] = biological target: Neu5Ac(a2-3)[GalNAc(b1-4)]Gal(b1-4)GlcNAc
# Outline: as §1
# [4] = biological target: Neu5Ac(a2-6)Gal(b1-4)GlcNAc
# Outline: as §1
# [5] = biological target: Neu5Ac(a2-6)Gal(b1-4)GlcNAc(b1-2)Man(a1-3)[Man(a1-6)]Man(b1-4)GlcNAc(b1-4)GlcNAc
# Outline: as §1
# [6] = biological target: Neu5Ac(a2-6)Gal(b1-4)GlcNAc(b1-2)Man(a1-6)[GlcNAc(b1-2)Man(a1-3)]Man(b1-4)GlcNAc(b1-4)GlcNAc
# Outline: as §1
# [7] = biological target: Neu5Ac(a2-8)Neu5Ac(a2-3)Gal(b1-3)GalNAc(b1-4)[Neu5Ac(a2-8)Neu5Ac(a2-3)]Gal(b1-4)Glc
# Outline: as §1
# [8] = biological target: Neu5Ac9Ac(a2-3)Gal(b1-3)GlcNAc
# Outline: as §1
# Neu5Gc(a2-3)Gal(b1-4)Glc = biological target: Neu5Gc(a2-3)Gal(b1-4)Glc
# Outline: as §1
# Fuc(a1-2)Gal(b1-3)GalNAc = biological target: Fuc(a1-2)Gal(b1-3)GalNAc
# Outline: as §1
# [9] = biological target: Fuc(a1-2)Gal(b1-3)GalNAc(b1-4)[Neu5Ac(a2-3)]Gal(b1-4)Glc
# Outline: as §1
# [10] = biological target: Fuc(a1-2)Gal(b1-3)GlcNAc(b1-2)Man(a1-3)[Fuc(a1-2)Gal(b1-3)GlcNAc(b1-2)Man(a1-6)]Man(b1-4)GlcNAc(b1-4)GlcNAc
# Outline: as §1
# [11] = biological target: Fuc(a1-2)Gal(b1-4)GlcNAc(b1-3)Gal(b1-4)GlcNAc
# Outline: as §1
# [12] = biological target: Fuc(a1-2)Gal(b1-4)[Fuc(a1-3)]GlcNAc
# Outline: as §1
# [13] = biological target: Fuc(a1-2)Gal(b1-4)[Fuc(a1-3)]GlcNAc(b1-3)Gal(b1-4)[Fuc(a1-3)]GlcNAc
# Outline: as §1
# [14] = biological target: Fuc(a1-2)[Gal(a1-3)]Gal(b1-3)GalNAc(b1-3)Gal(a1-4)Gal(b1-4)Glc
# Outline: as §1
# [15] = biological target: Fuc(a1-2)[Gal(a1-3)]Gal(b1-3)GlcNAc(b1-3)GalNAc
# Outline: as §1
# [16] = biological target: Fuc(a1-2)[Gal(a1-3)]Gal(b1-4)[Fuc(a1-3)]Glc
# Outline: as §1
# [17] = biological target: Fuc(a1-2)[GalNAc(a1-3)]Gal
# Outline: as §1
# [18] = biological target: Fuc(a1-2)[GalNAc(a1-3)]Gal(b1-4)GlcNAc(b1-2)Man
# Outline: as §1
# [19] = biological target: Fuc(a1-3)[Gal(b1-4)]GlcNAc(b1-3)Gal(b1-3)[Fuc(a1-4)]GlcNAc
# Outline: as §1
# Gal(a1-3)Gal(b1-4)GlcNAc = biological target: Gal(a1-3)Gal(b1-4)GlcNAc
# Outline: as §1
# [20] = biological target: Gal(a1-3)Gal(b1-4)GlcNAc(b1-2)Man
# Outline: as §1
# Gal(a1-4)Gal(b1-4)GlcNAc = biological target: Gal(a1-4)Gal(b1-4)GlcNAc
# Outline: as §1
# [21] = biological target: Gal(a1-4)Gal(b1-4)GlcNAc(b1-2)Man(a1-3)[Gal(a1-4)Gal(b1-4)GlcNAc(b1-2)Man(a1-6)]Man(b1-4)GlcNAc(b1-4)GlcNAc
# Outline: as §1
# [22] = biological target: Gal(b1-3)GlcNAc(b1-2)Man(a1-3)[GlcNAc(b1-4)][Gal(b1-3)GlcNAc(b1-2)Man(a1-6)]Man(b1-4)GlcNAc(b1-4)GlcNAc
# Outline: as §1
# [23] = biological target: Gal(b1-3)GlcNAc(b1-2)[Gal(b1-3)GlcNAc(b1-6)]Man(a1-6)[Gal(b1-3)GlcNAc(b1-2)Man(a1-3)]Man(b1-4)GlcNAc(b1-4)GlcNAc
# Outline: as §1
# [24] = biological target: Gal(b1-3)GlcNAc(b1-3)GalNAc
# Outline: as §1
# [25] = biological target: Gal(b1-3)[Fuc(a1-4)]GlcNAc(b1-2)Man(a1-3)[Gal(b1-3)[Fuc(a1-4)]GlcNAc(b1-2)Man(a1-6)]Man(b1-4)GlcNAc(b1-4)[Fuc(a1-6)]GlcNAc
# Outline: as §1
# [26] = biological target: Gal(b1-4)GlcNAc(b1-2)Man(a1-3)[GlcNAc(b1-2)Man(a1-6)]Man(b1-4)GlcNAc(b1-4)GlcNAc
# Outline: as §1
# [27] = biological target: Gal(b1-4)GlcNAc(b1-2)[Gal(b1-4)GlcNAc(b1-6)]Man(a1-6)[Gal(b1-4)GlcNAc(b1-2)Man(a1-3)]Man(b1-4)GlcNAc(b1-4)[Fuc(a1-6)]GlcNAc
# Outline: as §1
# [28] = biological target: Gal(b1-4)GlcNAc(b1-2)[Gal(b1-4)GlcNAc(b1-6)]Man(a1-6)[GlcNAc(b1-4)][Gal(b1-4)GlcNAc(b1-2)[Gal(b1-4)GlcNAc(b1-4)]Man(a1-3)]Man(b1-4)GlcNAc(b1-4)[Fuc(a1-6)]GlcNAc
# Outline: as §1
# [29] = biological target: Gal(b1-4)GlcNAc(b1-3)Gal(b1-4)GlcNAc(b1-3)Gal(b1-4)GlcNAc(b1-3)Gal(b1-4)GlcNAc(b1-2)Man(a1-3)[Gal(b1-4)GlcNAc(b1-3)Gal(b1-4)GlcNAc(b1-3)Gal(b1-4)GlcNAc(b1-3)Gal(b1-4)GlcNAc(b1-2)Man(a1-6)]Man(b1-4)GlcNAc(b1-4)[Fuc(a1-6)]GlcNAc
# Outline: as §1
# [30] = biological target: Gal3S(b1-4)[Fuc(a1-3)]Glc6S
# Outline: as §1
# GalNAc(b1-3)GlcNAc = biological target: GalNAc(b1-3)GlcNAc
# Outline: as §1
# GalNAc(b1-4)Gal(b1-4)Glc = biological target: GalNAc(b1-4)Gal(b1-4)Glc
# Outline: as §1
# [31] = biological target: GlcNAc(a1-4)Gal(b1-4)GlcNAc(b1-3)Gal(b1-4)GlcNAc(b1-3)Gal(b1-4)GlcNAc
# Outline: as §1
# [32] = biological target: GlcNAc(b1-3)Gal(b1-4)GlcNAc(b1-3)Gal(b1-4)GlcNAc(b1-3)Gal(b1-4)GlcNAc(b1-2)Man(a1-3)[GlcNAc(b1-3)Gal(b1-4)GlcNAc(b1-3)Gal(b1-4)GlcNAc(b1-3)Gal(b1-4)GlcNAc(b1-2)Man(a1-6)]Man(b1-4)GlcNAc(b1-4)[Fuc(a1-6)]GlcNAc
# Outline: as §1
# [33] = biological target: GlcNAc(b1-3)Gal(b1-4)GlcNAc(b1-3)Gal(b1-4)GlcNAc(b1-3)Gal(b1-4)GlcNAc(b1-3)Gal(b1-4)GlcNAc(b1-2)Man(a1-3)[GlcNAc(b1-3)Gal(b1-4)GlcNAc(b1-3)Gal(b1-4)GlcNAc(b1-3)Gal(b1-4)GlcNAc(b1-3)Gal(b1-4)GlcNAc(b1-2)Man(a1-6)]Man(b1-4)GlcNAc(b1-4)GlcNAc
# Outline: as §1
Binder,glycan array binding signal (z-score) [1],glycan array binding signal (z-score) (Neu5Ac(a2-3)Gal),glycan array binding signal (z-score) [2],glycan array binding signal (z-score) [3],glycan array binding signal (z-score) [4],glycan array binding signal (z-score) [5],glycan array binding signal (z-score) [6],glycan array binding signal (z-score) [7],glycan array binding signal (z-score) [8],glycan array binding signal (z-score) (Neu5Gc(a2-3)Gal(b1-4)Glc),glycan array binding signal (z-score) (Fuc(a1-2)Gal(b1-3)GalNAc),glycan array binding signal (z-score) [9],glycan array binding signal (z-score) [10],glycan array binding signal (z-score) [11],glycan array binding signal (z-score) [12],glycan array binding signal (z-score) [13],glycan array binding signal (z-score) [14],glycan array binding signal (z-score) [15],glycan array binding signal (z-score) [16],glycan array binding signal (z-score) [17],glycan array binding signal (z-score) [18],glycan array binding signal (z-score) [19],glycan array binding signal (z-score) (Gal(a1-3)Gal(b1-4)GlcNAc),glycan array binding signal (z-score) [20],glycan array binding signal (z-score) (Gal(a1-4)Gal(b1-4)GlcNAc),glycan array binding signal (z-score) [21],glycan array binding signal (z-score) [22],glycan array binding signal (z-score) [23],glycan array binding signal (z-score) [24],glycan array binding signal (z-score) [25],glycan array binding signal (z-score) [26],glycan array binding signal (z-score) [27],glycan array binding signal (z-score) [28],glycan array binding signal (z-score) [29],glycan array binding signal (z-score) [30],glycan array binding signal (z-score) (GalNAc(b1-3)GlcNAc),glycan array binding signal (z-score) (GalNAc(b1-4)Gal(b1-4)Glc),glycan array binding signal (z-score) [31],glycan array binding signal (z-score) [32],glycan array binding signal (z-score) [33]
B1,-0.271,-0.283,-0.266,-0.272,-0.282,-0.281,4.82,-0.017,-0.267,-0.276,–,–,–,–,–,–,–,–,–,–,–,–,–,–,–,–,–,–,–,–,–,–,–,–,–,–,–,–,–,–
B2,–,–,–,–,–,–,–,–,–,–,-0.717,-0.952,2.48,0.406,-0.221,0.048,1.38,2.8,-1.18,-0.162,1.79,-0.513,-0.81,-2.66,-0.239,1.73,0.655,0.399,-0.059,2.94,-1.49,-0.135,-0.329,2.27,2.97,-0.126,3.27,2.52,1.85,-0.332
